The values below come from ChEMBL document CHEMBL1961873, “Compounds: GSK PKIS; Assays: Nanosyn kinase panel” (2012).

The target of experiment [1] is Ribosomal protein S6 kinase alpha-6 (Homo sapiens) (UniProt Q9UK32). The conditions noted are these: at 1 µM.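 Note: each value is a mean inhibition of RSK4 from a GSK PKIS panel screen.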
The target of experiment [2] is T1, Serine/threonine-protein kinase Sgk1 (Homo sapiens) (UniProt O00141).
T1 sequence (whole entry): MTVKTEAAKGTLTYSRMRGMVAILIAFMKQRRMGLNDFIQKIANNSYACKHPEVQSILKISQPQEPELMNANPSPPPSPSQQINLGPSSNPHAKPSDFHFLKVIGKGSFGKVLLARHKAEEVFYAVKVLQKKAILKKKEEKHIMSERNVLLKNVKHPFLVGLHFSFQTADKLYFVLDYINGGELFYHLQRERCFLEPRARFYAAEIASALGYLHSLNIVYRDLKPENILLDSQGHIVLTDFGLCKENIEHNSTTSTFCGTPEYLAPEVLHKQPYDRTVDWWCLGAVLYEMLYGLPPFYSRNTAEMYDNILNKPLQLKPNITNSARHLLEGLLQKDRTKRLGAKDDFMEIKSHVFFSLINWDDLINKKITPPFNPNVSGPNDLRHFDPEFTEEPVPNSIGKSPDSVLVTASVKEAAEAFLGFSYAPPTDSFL
The conditions noted are these: at 0.1 µM.

Experiment [3] concerns the target T1, Serine/threonine-protein kinase Sgk1 (Homo sapiens). The conditions noted are these: at 1 µM.
The target of experiment [4] is T2, Serine/threonine-protein kinase Sgk2 (Homo sapiens) (UniProt Q9HBY8).
T2 sequence (whole entry): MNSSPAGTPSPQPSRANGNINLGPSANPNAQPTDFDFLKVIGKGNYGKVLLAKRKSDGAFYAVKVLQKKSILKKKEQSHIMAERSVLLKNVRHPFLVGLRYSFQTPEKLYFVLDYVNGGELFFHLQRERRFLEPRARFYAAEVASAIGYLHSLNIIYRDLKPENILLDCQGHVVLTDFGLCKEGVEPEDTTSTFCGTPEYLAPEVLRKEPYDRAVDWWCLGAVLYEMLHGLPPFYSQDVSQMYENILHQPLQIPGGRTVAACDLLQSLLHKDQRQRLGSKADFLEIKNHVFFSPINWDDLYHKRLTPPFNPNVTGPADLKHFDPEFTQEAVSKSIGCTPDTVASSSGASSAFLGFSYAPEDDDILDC
The conditions noted are these: at 0.1 µM.

The target in experiment [5] is T2, Serine/threonine-protein kinase Sgk2 (Homo sapiens). Particulars: at 1 µM.
Experiment [6] concerns the target T3, Serine/threonine-protein kinase Sgk3 (Homo sapiens) (UniProt Q96BR1).
T3 sequence (whole entry): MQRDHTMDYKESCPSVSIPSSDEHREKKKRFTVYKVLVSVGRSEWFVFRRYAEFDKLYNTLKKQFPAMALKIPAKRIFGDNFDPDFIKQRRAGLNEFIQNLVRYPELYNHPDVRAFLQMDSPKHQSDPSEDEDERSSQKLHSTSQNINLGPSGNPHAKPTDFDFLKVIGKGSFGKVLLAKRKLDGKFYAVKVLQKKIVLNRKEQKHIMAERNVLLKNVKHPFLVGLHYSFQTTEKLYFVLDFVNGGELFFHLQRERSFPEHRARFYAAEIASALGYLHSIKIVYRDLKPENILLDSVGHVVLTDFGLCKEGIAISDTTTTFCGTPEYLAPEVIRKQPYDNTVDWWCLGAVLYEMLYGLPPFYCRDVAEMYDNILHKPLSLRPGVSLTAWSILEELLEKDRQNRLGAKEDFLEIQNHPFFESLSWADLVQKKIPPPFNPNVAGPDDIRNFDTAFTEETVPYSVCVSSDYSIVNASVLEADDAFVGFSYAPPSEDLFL
Particulars: at 0.1 µM.

Experiment [7] deals with T3, Serine/threonine-protein kinase Sgk3 (Homo sapiens). Particulars: at 1 µM.
Experiment [8] addresses 5'-AMP-activated protein kinase catalytic subunit alpha-1 (Homo sapiens) (UniProt Q13131). Particulars: at 0.1 µM.
Experiment [9] shares this target. Particulars: at 1 µM.
Experiment [10] has as its target 5'-AMP-activated protein kinase catalytic subunit alpha-2 (Homo sapiens) (UniProt P54646). Particulars: at 0.1 µM.
For experiment [11] the target is unchanged. The conditions noted are these: at 1 µM.
The target of experiment [12] is T4, NUAK family SNF1-like kinase 1 (Homo sapiens) (UniProt O60285).
T4 sequence (whole entry): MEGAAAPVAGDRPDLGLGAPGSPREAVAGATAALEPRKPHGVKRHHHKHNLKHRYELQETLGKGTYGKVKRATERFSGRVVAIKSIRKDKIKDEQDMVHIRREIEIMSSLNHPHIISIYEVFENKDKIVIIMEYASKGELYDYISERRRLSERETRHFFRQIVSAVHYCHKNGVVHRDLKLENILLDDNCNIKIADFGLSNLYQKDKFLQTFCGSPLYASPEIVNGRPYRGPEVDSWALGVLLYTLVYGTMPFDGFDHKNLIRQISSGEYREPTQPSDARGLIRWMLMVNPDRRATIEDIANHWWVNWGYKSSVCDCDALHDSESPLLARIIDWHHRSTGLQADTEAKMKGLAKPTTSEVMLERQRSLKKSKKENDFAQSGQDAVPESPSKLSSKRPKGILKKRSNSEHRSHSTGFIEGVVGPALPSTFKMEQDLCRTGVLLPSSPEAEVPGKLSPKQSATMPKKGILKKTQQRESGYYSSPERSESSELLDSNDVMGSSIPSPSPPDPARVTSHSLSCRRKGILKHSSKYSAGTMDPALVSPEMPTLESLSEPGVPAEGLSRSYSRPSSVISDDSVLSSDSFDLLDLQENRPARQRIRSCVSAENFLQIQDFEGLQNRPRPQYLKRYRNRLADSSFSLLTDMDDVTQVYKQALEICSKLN
Particulars: at 1 µM.

Experiment [13] concerns the target T5, Serine/threonine-protein kinase BRSK1 (Homo sapiens) (UniProt Q8TDC3).
T5 sequence (whole entry): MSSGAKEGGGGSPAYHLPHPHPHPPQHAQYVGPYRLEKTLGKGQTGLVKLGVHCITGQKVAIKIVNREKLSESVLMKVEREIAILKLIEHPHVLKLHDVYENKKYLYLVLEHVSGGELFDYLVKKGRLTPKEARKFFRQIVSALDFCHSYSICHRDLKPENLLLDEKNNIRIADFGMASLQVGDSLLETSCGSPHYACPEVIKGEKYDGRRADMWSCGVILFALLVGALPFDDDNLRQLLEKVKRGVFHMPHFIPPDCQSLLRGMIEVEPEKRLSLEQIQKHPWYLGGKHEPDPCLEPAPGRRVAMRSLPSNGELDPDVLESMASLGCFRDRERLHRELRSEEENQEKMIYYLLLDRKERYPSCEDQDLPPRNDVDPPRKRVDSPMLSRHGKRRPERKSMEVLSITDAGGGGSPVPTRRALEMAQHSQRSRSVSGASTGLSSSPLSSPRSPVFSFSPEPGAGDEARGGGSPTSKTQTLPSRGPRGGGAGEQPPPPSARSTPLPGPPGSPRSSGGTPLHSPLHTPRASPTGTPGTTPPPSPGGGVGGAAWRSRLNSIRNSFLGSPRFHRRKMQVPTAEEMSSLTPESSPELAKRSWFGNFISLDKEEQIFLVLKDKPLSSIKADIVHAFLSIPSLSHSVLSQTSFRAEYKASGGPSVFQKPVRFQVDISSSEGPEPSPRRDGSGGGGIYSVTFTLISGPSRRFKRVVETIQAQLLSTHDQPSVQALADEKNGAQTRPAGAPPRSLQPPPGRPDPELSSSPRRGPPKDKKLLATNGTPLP
Particulars: at 0.1 µM.

Experiment [14] has as its target T5, Serine/threonine-protein kinase BRSK1 (Homo sapiens). The conditions noted are these: at 1 µM.
For experiment [15], the target named is T6, Serine/threonine-protein kinase BRSK2 (Homo sapiens) (UniProt Q8IWQ3).
T6 sequence (whole entry): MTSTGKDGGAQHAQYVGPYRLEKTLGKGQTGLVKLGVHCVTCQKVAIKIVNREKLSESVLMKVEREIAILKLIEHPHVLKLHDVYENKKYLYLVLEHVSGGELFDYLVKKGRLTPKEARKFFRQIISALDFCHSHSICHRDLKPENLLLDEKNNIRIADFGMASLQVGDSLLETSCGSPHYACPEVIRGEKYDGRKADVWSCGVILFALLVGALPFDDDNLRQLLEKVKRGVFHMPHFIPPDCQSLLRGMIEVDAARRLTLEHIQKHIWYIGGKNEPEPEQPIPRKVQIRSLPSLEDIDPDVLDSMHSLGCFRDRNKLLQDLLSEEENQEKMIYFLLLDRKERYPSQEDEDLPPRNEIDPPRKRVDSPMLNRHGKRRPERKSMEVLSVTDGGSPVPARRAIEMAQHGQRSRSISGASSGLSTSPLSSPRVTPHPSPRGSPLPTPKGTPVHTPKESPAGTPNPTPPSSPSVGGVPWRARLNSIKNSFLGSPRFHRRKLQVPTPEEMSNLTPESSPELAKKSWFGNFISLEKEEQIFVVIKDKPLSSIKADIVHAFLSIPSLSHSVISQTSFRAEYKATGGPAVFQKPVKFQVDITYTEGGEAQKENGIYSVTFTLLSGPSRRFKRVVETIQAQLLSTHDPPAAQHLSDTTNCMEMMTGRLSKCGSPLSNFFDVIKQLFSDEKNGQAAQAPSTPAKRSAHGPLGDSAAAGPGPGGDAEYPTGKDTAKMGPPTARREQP
The conditions noted are these: at 0.1 µM.

The target of experiment [16] is T6, Serine/threonine-protein kinase BRSK2 (Homo sapiens). The conditions noted are these: at 1 µM.
Experiment [17] concerns the target Calcium/calmodulin-dependent protein kinase type 1D (Homo sapiens) (UniProt Q8IU85). Particulars: at 0.1 µM.
The target is the same in experiment [18]. The conditions noted are these: at 1 µM.
Experiment [19] deals with Calcium/calmodulin-dependent protein kinase type II subunit alpha (Homo sapiens) (UniProt Q9UQM7). The conditions noted are these: at 0.1 µM.
Sequence of Calcium/calmodulin-dependent protein kinase type II subunit alpha (Homo sapiens) (Q9UQM7 whole entry): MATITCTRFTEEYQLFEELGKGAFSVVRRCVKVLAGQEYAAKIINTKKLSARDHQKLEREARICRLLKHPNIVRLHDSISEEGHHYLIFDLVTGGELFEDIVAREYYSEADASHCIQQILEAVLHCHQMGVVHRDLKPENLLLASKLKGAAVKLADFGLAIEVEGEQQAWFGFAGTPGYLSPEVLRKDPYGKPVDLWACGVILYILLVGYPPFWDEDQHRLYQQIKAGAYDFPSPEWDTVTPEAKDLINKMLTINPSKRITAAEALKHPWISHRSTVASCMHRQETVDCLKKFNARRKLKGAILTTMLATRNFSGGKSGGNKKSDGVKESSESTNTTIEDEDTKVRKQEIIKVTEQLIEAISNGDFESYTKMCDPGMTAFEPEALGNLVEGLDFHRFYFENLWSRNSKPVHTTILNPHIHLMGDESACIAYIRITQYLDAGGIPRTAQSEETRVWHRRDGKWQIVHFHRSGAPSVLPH
Experiment [20] concerns the target T4, NUAK family SNF1-like kinase 1 (Homo sapiens). The conditions noted are these: at 0.1 µM.

Sequence of 5'-AMP-activated protein kinase catalytic subunit alpha-1 (Homo sapiens) (Q13131 whole entry, looked up): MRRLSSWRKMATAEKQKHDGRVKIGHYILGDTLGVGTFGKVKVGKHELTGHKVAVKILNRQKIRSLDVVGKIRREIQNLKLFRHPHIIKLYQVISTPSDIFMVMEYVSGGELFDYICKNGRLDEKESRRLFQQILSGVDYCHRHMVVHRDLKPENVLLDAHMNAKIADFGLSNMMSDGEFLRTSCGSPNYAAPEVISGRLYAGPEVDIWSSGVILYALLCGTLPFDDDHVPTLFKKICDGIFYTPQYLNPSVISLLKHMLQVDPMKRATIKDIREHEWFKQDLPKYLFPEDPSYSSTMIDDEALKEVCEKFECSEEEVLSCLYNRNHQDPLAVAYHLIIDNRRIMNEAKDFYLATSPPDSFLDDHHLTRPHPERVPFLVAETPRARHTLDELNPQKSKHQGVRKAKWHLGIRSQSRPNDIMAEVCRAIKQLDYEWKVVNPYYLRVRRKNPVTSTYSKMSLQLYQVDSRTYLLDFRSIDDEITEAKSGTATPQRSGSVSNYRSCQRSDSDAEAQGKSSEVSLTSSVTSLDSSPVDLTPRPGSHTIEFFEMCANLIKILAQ
Sequence of 5'-AMP-activated protein kinase catalytic subunit alpha-2 (Homo sapiens) (P54646 whole entry, looked up): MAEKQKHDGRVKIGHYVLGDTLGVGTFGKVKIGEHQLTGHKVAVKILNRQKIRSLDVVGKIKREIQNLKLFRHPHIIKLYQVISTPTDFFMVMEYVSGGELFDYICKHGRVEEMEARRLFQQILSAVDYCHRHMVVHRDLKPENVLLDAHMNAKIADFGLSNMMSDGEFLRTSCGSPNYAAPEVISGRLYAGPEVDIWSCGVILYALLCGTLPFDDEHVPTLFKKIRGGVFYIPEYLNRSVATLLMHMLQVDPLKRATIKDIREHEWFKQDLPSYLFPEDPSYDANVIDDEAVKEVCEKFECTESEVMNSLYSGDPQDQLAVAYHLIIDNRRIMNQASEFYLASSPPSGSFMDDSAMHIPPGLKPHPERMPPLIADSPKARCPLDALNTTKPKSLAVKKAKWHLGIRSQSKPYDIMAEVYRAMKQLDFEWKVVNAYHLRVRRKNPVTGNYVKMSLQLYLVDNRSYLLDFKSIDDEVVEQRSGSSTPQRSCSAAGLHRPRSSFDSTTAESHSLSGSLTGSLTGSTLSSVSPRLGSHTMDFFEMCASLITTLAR
Sequence of Calcium/calmodulin-dependent protein kinase type 1D (Homo sapiens) (Q8IU85 whole entry, looked up): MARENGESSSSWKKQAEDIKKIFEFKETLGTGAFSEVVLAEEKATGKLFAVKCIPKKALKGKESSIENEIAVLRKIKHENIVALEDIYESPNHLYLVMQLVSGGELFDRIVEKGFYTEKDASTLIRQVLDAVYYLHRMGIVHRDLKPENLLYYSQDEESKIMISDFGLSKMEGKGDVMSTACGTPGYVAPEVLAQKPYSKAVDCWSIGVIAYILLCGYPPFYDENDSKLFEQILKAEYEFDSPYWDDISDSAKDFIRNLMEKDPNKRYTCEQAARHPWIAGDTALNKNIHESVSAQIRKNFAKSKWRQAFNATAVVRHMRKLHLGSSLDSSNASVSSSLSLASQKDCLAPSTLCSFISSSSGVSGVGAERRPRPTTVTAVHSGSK
Sequence of Ribosomal protein S6 kinase alpha-6 (Homo sapiens) (Q9UK32 whole entry): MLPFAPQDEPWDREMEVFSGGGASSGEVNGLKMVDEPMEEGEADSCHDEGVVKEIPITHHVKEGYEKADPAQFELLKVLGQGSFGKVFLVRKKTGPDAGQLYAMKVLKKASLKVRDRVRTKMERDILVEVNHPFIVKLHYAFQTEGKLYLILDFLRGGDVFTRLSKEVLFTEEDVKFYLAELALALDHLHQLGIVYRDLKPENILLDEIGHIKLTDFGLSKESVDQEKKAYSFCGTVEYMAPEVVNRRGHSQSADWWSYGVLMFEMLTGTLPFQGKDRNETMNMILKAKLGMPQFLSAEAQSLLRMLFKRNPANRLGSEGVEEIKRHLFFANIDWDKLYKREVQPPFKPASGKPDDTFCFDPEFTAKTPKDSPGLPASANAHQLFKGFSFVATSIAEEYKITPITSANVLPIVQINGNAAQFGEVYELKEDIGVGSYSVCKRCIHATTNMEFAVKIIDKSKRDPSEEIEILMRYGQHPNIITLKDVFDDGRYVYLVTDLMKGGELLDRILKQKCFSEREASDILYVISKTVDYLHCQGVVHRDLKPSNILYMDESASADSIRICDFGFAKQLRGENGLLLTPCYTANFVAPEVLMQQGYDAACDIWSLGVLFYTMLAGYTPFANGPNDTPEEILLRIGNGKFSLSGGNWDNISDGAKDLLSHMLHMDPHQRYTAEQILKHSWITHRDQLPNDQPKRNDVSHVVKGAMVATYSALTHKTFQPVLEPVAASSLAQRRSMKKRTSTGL

One may read the inhibition as the relative decrease from the control value, in per cent. Regarding `CNC(=O)c1cncc(/C=C/c2c(Cl)cccc2Cl)c1`, the inhibition was 1.63% in experiment [1]; -0.87% in experiment [2]; -0.45% in [3]; 0.49% in experiment [4]; 0.48% in experiment [5]; 1.43% in experiment [6]. For the same molecule, the inhibition in experiment [7] worked out at 2.18%; in experiment [8], 2.85%; in experiment [9], 3.59%; in [10], 6.15%; in experiment [11] it was 1.77%; in experiment [12], 7.27%. For the same molecule, the inhibition was 4.16% in [13]; 7.3% in experiment [14]; 1.54% in experiment [15]; 9.33% in experiment [16]; -0.35% in experiment [17]; 2.1% in experiment [18]. The inhibition in [19] stood at 3%.
Consider `NCc1ccc(-c2nc(-c3ccc(Cl)c(O)c3)c(-c3ccncc3)[nH]2)cc1`, for which the inhibition is 0.03% in experiment [1]; 0.62% in [2]; 0.21% in [3]; 0.15% in [4]; -0.56% in [6]; -0.81% in experiment [7]. The inhibition is 0.17% in experiment [8]; -1.38% in experiment [9]; -2.35% in experiment [10]; 3.06% in [11]; 1.84% in [20]; 3.79% in experiment [12]. For the same molecule, the inhibition in experiment [13] was 0.1%; in experiment [14] it was 0.59%; in experiment [15], -0.21%; in experiment [16], 1.33%; in [17], 0.15%; in experiment [18] it was 0.23%. In experiment [19], the inhibition worked out at 0.76%.
Regarding `Cc1nn(C)c2cc(N(C)c3ccnc(Nc4cccc(S(N)(=O)=O)c4)n3)ccc12`, the inhibition in experiment [1] was 6.01%; in [2], 3.21%; in [3], 3.89%; in experiment [4] it was -0.4%; in experiment [5], 5.81%; in experiment [6], 3.28%. Further, the inhibition turned out to be 6.89% in experiment [7]; 1.01% in experiment [8]; 1.93% in [9]; 2.68% in [10]; 3.54% in experiment [11]; 20.6% in [20]. The inhibition is 64.2% in [12]; 1.45% in experiment [13]; 0.63% in experiment [14]; 0.72% in experiment [15]; 4.4% in experiment [16]; 0.85% in [17]. In addition, the inhibition in [18] was determined as 3.14%; in [19] it was 1.6%.
`CCn1c(-c2nonc2N)nc2cncc(C(=O)N3CC[C@H](N)C3)c21`: the inhibition in experiment [1] came out at 25%; in experiment [2], 7.33%; in [3] it was 29.4%; in experiment [4], 6.54%; in experiment [5], 44.6%; in experiment [6], 19.6%. For the same molecule, the inhibition turned out to be 68.1% in [7]; 4.01% in experiment [8]; 6.61% in experiment [9]; 4.72% in [10]; 6.01% in [11]; 0.02% in experiment [20]. In addition, the inhibition in [12] is 0.59%; in experiment [13], 1.37%; in [14] it was 2.48%; in experiment [15] it was 0.94%; in experiment [16], 6.07%; in experiment [17], 1.79%. Also, the inhibition in experiment [18] is 0.54%; in [19], 3.71%.
